Measurements as given in PubChem BioAssay (Tox21).
Inconclusive results are not listed. A call without a number means that no potency is given here. The source made the active and inactive calls. Calls come from the whole dose curve; as a rule, active = well fitted cell-killing curve with a large enough effect in the repeat runs; inconclusive = weak or mixed curves, or effect the other way; inactive = flat fitted curve, though single readings scatter.

Assays:
[1] = cAMP Responsive Elements (CRE) small molecule antagonists, cell-based qHTS assay: qHTS cell viability counter screen (AID 2060913); note: nearly all actives have a fitted effect of over 40% in size
Summary of the method: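 Steps: cells plated and held 18 hrs at 37 C/5% CO2; compounds and NKH477 (0.25 uM final) added; 3 hrs incubation; reporter substrate read; CellTiter-Glo added to measure cytotoxicity by luminescence.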

[2] = cAMP Responsive Elements (CRE) small molecule agonists, cell-based qHTS assay: qHTS cell viability counter screen (AID 2060914);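 note: viability read after 3 h of compound exposure; nearly all actives have a fitted effect of over 50% in size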
Summary of the method: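 CRE-bla HEK293T cells in 10% dialyzed FBS medium were exposed to compounds for 3 h at 37C after 18 h plating. CellTiter-Glo was then added in the same wells, and luminescence was read after 30 min at room temperature.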

In the case of `COc1ccc2cc1Oc1cc3c(cc1OC)CC[N+](C)(C)[C@H]3Cc1ccc(cc1)Oc1c(OC)c(OC)cc3c1[C@@H](C2)[N+](C)(C)CC3`, the Potency [1] is reported as “inactive” and the Potency [2] is reported as “inactive”.

For `COC(=O)/C=C\C(=O)O`, the Potency [1] was “inactive” and the Potency [2] was “inactive”.

With `CCC=O` the Potency [1] was “inactive” and the Potency [2] was “inactive”.
